The record followed here is PubChem BioAssay (EPA / NIEHS).

Test [1] can be described thus: ATG_DR4_LXR_CIS: Attagene CIS-FACTORIAL HepG2 Assay for human Liver X Receptor (LXR), DR4 submotif (AID 2282929). The note with it: HepG2 Attagene DR4 cis-reporter, mRNA transcription; actives raise or lower the signal. Summed up: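 HepG2 cells transiently transfected with cis-promoter-driven multiplexed reporter units (DR4 element) were dosed for 24 h. Reporter mRNA was quantified by RT-PCR, fluorescent primer extension, HpaI digestion and capillary electrophoresis; bidirectional fitting versus DMSO baseline.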

A short description of test [2]: ATG_Ets_CIS: Attagene CIS-FACTORIAL HepG2 Assay for human Erythroblast Transformation Specific (ETS) (AID 2282941). To be noted: HepG2 ETS cis-reporter transcription, actives raise or lower the signal. In short, it runs like this: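 Bidirectional fit versus DMSO of reporter mRNA signal, detected by RT-PCR and capillary electrophoresis in HepG2 cells transiently transfected with cis-element reporters and dosed 24 h.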

Test [3] in a line: ATG_M_06_CIS: Attagene CIS-FACTORIAL HepG2 Assay for M06 Transcription Factor (Internal Marker) (AID 2282950). To be noted: HepG2 Attagene CIS-FACTORIAL M06 internal marker reporter; actives raise or lower the signal. In short, it runs like this: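 One of many multiplexed endpoints: HepG2 reporter mRNA after 24 h dosing, detected by RT-PCR and capillary electrophoresis fluorescence; gain or loss of signal analysed against DMSO.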

The target in test [4] is Hypoxia-inducible factor 1-alpha (Homo sapiens) (UniProt Q16665). Put plainly: ATG_HIF1a_CIS: Attagene CIS-FACTORIAL HepG2 Assay for human Hypoxia Inducible Factor 1 (HIF1A) (AID 2282951). The note with it: HepG2 Attagene cis-factorial HIF1a reporter transcription; actives raise or lower the signal. Summed up:
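HepG2 cells transiently transfected with multiplexed cis-promoter reporter units; reporter mRNA read 24 h after dosing by RT-PCR, 6-FAM primer-extension labelling, HpaI digestion and capillary electrophoresis. Bidirectional fit versus DMSO baseline.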

For test [5], the target named is Hepatocyte nuclear factor 6 (Homo sapiens) (UniProt Q9UBC0). Put plainly: ATG_HNF6_CIS: Attagene CIS-FACTORIAL HepG2 Assay for human Hepatocyte Nuclear Factor 6 (HNF6) (AID 2282952). To be noted: HepG2 Attagene cis-factorial HNF6 reporter transcription; actives raise or lower the signal. In short, it runs like this: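 Readout: fluorescent reporter-transcript fragments resolved by capillary electrophoresis after RT-PCR, reflecting endogenous factor activity in transfected HepG2. Exposure 24 h. Gain or loss of signal fitted bidirectionally against DMSO.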
Chain of Hepatocyte nuclear factor 6 (Homo sapiens) (Q9UBC0 whole entry, looked up, the tested form may be a part): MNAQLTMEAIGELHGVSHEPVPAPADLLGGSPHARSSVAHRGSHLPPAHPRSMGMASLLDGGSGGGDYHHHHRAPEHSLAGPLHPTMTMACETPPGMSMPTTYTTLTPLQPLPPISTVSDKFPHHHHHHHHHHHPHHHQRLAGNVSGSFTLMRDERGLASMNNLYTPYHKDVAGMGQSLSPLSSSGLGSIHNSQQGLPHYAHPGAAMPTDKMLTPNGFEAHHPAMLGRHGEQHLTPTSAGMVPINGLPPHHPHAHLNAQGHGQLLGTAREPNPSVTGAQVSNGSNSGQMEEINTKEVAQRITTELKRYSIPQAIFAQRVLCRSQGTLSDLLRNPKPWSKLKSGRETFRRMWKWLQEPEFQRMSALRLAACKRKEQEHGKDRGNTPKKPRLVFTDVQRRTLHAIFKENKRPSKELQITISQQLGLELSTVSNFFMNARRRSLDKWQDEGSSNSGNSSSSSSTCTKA

In test [6] the target is Heat shock factor protein 1 (Homo sapiens) (UniProt Q00613). The test can be described thus: ATG_HSE_CIS: Attagene CIS-FACTORIAL HepG2 Assay for human Heat Shock Transcription Factor 1 (HSE) (AID 2282953). To be noted: HepG2 HSE cis-reporter, Attagene RNA transcription; actives raise or lower the signal. In short, it runs like this:
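Using HepG2 with transfected cis-driven reporter constructs, compound effects on endogenous factor activity are scored as reporter mRNA change at 24 h. Detection: RT-PCR, HpaI digestion, capillary electrophoresis; bidirectional fitting to DMSO.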

Test [7] can be described thus: ATG_Sox_CIS: Attagene CIS-FACTORIAL HepG2 Assay for human SRY-box transcription factor (SOX) (AID 2282960). To be noted: HepG2 Attagene cis-factorial SOX reporter, mRNA; actives raise or lower the signal. Summed up: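 HepG2 cells transiently transfected with cis-element-driven multiple reporter transcription units, dosed 24 h; reporter mRNA measured by RT-PCR, FAM labelling, HpaI digestion and capillary electrophoresis. Bidirectional fit versus DMSO baseline.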

The nature of test [8]: ATG_TA_CIS: Attagene CIS-FACTORIAL HepG2 Assay for human TA Basal Promoter (AID 2282964). The note with it: HepG2 Attagene CIS-factorial TA basal promoter reporter; actives raise or lower the signal. In short, it runs like this: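 Transient MRTU transfection of HepG2 preceded 24 h compound exposure. Reporter mRNA levels were then read by RT-PCR with capillary electrophoresis, and this background-control endpoint was fitted bidirectionally to DMSO.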

Test [9] is described as follows: ATG_TCF_b_cat_CIS: Attagene CIS-FACTORIAL HepG2 Assay for human T-Cell-Factor with beta-catenin (TCF/b-cat) (AID 2282965). The note with it: HepG2 TCF/beta-catenin cis-reporter transcription, actives raise or lower the signal. Summed up:
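Endogenous transcription factor activity is captured through cis-promoter reporter constructs transiently introduced into human HepG2 liver cells. Induced reporter mRNA is measured after 24 h and fitted bidirectionally relative to DMSO.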

Test [10] is described as follows: ATG_TAL_CIS: Attagene CIS-FACTORIAL HepG2 Assay for human TAL Basal Promoter (AID 2282966).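 Note: background control endpoint measuring basal TAL promoter reporter mRNA not a specific factor.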 To be noted: HepG2 Attagene cis-factorial TAL promoter reporter; actives raise or lower the signal. In short, it runs like this:
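HepG2, transient MRTU transfection, 24 h compound exposure; RNA → oligo(dT) RT → PCR → 6-FAM primer extension → HpaI digest → CE fluorescence. Bidirectional curve fit vs DMSO. Background-control readout.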

The nature of test [11]: ATG_TGFb_CIS: Attagene CIS-FACTORIAL HepG2 Assay for human Transforming Growth Factor (TGF) (AID 2282967). To be noted: HepG2 Attagene CIS TGFb reporter, mRNA transcription; actives raise or lower the signal. Summed up:
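After a 24-hour incubation with compound, transfected HepG2 cells were lysed for RNA; reporter cDNA was amplified, fluorescently end-labeled and separated by CE. DMSO served as baseline for bidirectional fits.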

Test [12] has as its target X-box-binding protein 1 (Homo sapiens) (UniProt P17861). The test can be described thus: ATG_Xbp1_CIS: Attagene CIS-FACTORIAL HepG2 Assay for human X-box Binding Protein 1 (XBP1) (AID 2282972). To be noted: HepG2 XBP1 cis-element reporter, Attagene multiplex; actives raise or lower the signal. Summed up:
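Changes in reporter transcript abundance, read by RT-PCR and capillary electrophoresis, reflect endogenous transcription factor activity. Transfected HepG2 cells received compound for 24 hours; DMSO defined baseline for bidirectional analysis.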

The target in test [13] is Transcriptional activator Myb (Homo sapiens) (UniProt P10242). The test can be described thus: ATG_Myb_CIS: Attagene CIS-FACTORIAL HepG2 Assay for human Myeloblastosis (Myb) Proto-Oncogene Transcription Factor (AID 2282986). The note with it: HepG2 Attagene CIS-FACTORIAL Myb reporter transcription; actives raise or lower the signal. In short, it runs like this: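 HepG2 cells were transiently transfected with cis-regulated multiple reporter transcription units reflecting endogenous Myb activity, then exposed to compound for 24 hours. Reporter mRNA was measured by RT-PCR with capillary electrophoresis; bidirectional fitting versus DMSO baseline.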
Chain of Transcriptional activator Myb (Homo sapiens) (P10242 whole entry, looked up): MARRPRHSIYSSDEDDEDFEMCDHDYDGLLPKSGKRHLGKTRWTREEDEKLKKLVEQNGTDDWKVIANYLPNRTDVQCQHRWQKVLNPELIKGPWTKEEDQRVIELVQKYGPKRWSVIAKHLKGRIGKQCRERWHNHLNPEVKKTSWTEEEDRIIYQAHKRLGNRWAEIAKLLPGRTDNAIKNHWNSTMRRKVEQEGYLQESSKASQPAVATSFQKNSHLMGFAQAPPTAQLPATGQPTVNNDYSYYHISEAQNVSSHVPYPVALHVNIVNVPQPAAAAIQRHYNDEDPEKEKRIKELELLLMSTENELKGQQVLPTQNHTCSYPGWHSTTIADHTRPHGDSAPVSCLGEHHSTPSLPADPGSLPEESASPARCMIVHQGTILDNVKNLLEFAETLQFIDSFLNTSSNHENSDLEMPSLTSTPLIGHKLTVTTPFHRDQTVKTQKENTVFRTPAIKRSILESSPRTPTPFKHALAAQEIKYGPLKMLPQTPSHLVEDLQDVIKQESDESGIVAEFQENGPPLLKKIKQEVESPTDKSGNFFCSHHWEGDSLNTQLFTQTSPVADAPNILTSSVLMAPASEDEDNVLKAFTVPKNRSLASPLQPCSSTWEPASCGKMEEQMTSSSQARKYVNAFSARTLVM

The target in test [14] is Nuclear respiratory factor 1 (Homo sapiens) (UniProt Q16656). Put plainly: ATG_NRF1_CIS: Attagene CIS-FACTORIAL HepG2 Assay for human Nuclear Respiratory Factor 1 (NRF1) Orphan Gene (AID 2282987). To be noted: HepG2 NRF1 cis-element reporter, Attagene multiplex; actives raise or lower the signal. Summed up: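 HepG2 cells transiently transfected with multiple reporter transcription units under cis-regulatory promoter control, so endogenous transcription-factor activity is read. After 24 h compound exposure, reporter mRNA quantified by RT-PCR, fluorescent labelling, HpaI digestion and capillary electrophoresis; bidirectional fitting versus DMSO.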
Chain of Nuclear respiratory factor 1 (Homo sapiens) (Q16656 whole entry, looked up): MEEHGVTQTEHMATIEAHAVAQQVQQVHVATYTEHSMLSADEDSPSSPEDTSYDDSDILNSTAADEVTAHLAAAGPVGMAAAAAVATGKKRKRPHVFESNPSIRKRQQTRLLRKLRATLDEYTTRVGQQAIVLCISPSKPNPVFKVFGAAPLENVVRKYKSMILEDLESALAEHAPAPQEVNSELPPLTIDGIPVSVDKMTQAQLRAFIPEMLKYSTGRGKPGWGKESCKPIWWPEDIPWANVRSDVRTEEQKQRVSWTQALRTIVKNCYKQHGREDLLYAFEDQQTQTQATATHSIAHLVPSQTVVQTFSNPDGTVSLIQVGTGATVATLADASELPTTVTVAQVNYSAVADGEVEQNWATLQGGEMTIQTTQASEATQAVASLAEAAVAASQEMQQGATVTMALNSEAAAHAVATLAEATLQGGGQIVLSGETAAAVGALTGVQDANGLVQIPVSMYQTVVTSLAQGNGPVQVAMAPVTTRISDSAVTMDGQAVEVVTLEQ

In test [15] the target is Myc proto-oncogene protein (Homo sapiens) (UniProt P01106). The test can be described thus: ATG_Myc_CIS: Attagene CIS-FACTORIAL HepG2 Assay for human Myelocytomatosis (Myc) Proto-Oncogene Transcription Factor (AID 2282990). To be noted: HepG2, Attagene cis-reporter transcription factor activity; actives raise or lower the signal. In short, it runs like this:
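HepG2, transient MRTU transfection (cis promoters, endogenous TFs); 24 h dosing; TriZol RNA → oligo(dT) RT → PCR → 6-FAM primer extension → HpaI cut → CE. Bidirectional fit vs DMSO.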

The nature of test [16]: ATG_NRF2_ARE_CIS: Attagene CIS-FACTORIAL HepG2 Assay for human Nuclear Factor Erythroid 2 Related Factor 2 (NFR2) response to Antioxidant Response Elements (ARE) (AID 2282992). The note with it: HepG2 Attagene ARE/NRF2 reporter, transcription factor activity; actives raise or lower the signal. Summed up:
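Using transiently transfected HepG2 cells exposed for 24 h, reporter mRNA levels were determined by RT-PCR with fluorescent primer extension and capillary electrophoresis, analysed for gain or loss of signal against DMSO.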

The nature of test [17]: ATG_Oct_MLP_CIS: Attagene CIS-FACTORIAL HepG2 Assay for human Octamer-Binding Transcription Factor (Oct) (AID 2282993). The note with it: HepG2 Attagene cis-factorial Oct reporter, mRNA; actives raise or lower the signal. In short, it runs like this:
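Transfected HepG2 cells, 24 h treatment. Reporter mRNA quantified by RT-PCR–capillary electrophoresis; bidirectional fitting against DMSO.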

The target of test [18] is Nuclear receptor subfamily 1 group I member 2 (Homo sapiens) (UniProt O75469). The test can be described thus: ATG_PXR_TRANS: Attagene TRANS-FACTORIAL HepG2 Assay for human Pregnane X Receptor (PXR) (AID 2283008; active = hit-call score of the fitted dose curve at least 0.9, where 1 is the maximum). In short, it runs like this:
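Multiplexed TRANS reporter panel in HepG2; this component tracks PXR-Gal4-driven reporter mRNA after 24 h dosing, measured by RT-PCR with capillary electrophoresis fluorescence, fitted against DMSO.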

Test [19] addresses Cellular tumor antigen p53 (Homo sapiens) (UniProt P04637). The test can be described thus: ATG_p53_CIS: Attagene CIS-FACTORIAL HepG2 Assay for human p53 Transcription Factor (AID 2282994). The note with it: HepG2 p53 cis-element reporter, Attagene mRNA; actives raise or lower the signal. Summed up:
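In HepG2 cells, reporter transcription units under cis-regulatory promoters were transiently introduced. Following 24 h treatment, RNA was processed to labelled, digested cDNA fragments read by capillary electrophoresis; fitting was bidirectional versus DMSO.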

Test [20] can be described thus: ATG_XTT_Cytotoxicity: Cytotoxicity Assessment in the Attagene TRANS-FACTORIAL HepG2 Assay (AID 2283584; active = hit-call score of the fitted dose curve at least 0.9, where 1 is the maximum). In short, it runs like this: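 XTT readout of cell number in transfected HepG2 cells, 24 h post-dosing; DMSO serves as negative control and baseline, with activity taken as loss of viability signal.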

Records with an inconclusive call do not appear. Activity calls are given as the source filed them. Rule for the calls, unless noted: active = hit-call score of the fitted dose curve at least 0.9, where 1 is the maximum; inactive = score below 0.9.

Chain of Hypoxia-inducible factor 1-alpha (Homo sapiens) (Q16665 whole entry, looked up): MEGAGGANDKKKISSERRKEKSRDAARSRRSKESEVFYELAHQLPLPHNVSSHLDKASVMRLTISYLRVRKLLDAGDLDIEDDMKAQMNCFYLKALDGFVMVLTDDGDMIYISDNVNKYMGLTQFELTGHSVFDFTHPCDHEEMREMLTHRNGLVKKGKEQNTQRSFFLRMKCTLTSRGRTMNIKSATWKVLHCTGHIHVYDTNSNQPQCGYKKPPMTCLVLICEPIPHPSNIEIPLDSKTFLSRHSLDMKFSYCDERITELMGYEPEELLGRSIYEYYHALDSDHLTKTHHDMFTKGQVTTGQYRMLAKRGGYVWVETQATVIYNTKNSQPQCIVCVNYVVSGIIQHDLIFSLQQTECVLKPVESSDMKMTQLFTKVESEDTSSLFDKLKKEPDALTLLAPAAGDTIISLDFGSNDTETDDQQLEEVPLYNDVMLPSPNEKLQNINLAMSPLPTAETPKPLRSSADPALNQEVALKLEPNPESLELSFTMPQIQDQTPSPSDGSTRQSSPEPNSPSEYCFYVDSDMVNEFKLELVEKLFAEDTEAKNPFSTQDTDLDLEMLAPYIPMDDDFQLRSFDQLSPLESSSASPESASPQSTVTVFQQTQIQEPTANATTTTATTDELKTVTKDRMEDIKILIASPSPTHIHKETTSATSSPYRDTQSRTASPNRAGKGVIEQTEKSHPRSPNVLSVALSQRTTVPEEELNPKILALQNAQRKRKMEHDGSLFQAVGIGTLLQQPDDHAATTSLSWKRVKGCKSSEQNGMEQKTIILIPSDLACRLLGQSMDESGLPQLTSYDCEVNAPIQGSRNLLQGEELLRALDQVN
Chain of Myc proto-oncogene protein (Homo sapiens) (P01106 whole entry, looked up): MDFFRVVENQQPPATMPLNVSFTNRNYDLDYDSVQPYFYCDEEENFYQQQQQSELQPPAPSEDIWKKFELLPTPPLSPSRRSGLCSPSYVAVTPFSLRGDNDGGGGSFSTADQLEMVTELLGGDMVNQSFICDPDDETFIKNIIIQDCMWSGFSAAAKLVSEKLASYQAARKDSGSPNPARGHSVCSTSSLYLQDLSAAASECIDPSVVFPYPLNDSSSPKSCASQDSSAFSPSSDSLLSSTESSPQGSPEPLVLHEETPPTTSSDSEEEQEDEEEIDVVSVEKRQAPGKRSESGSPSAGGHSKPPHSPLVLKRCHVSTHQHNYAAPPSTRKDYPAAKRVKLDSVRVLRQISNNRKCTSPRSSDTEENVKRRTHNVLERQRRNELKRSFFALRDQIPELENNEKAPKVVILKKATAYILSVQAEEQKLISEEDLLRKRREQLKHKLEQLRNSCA
Chain of Nuclear receptor subfamily 1 group I member 2 (Homo sapiens) (O75469 whole entry, looked up, the tested form may be a part): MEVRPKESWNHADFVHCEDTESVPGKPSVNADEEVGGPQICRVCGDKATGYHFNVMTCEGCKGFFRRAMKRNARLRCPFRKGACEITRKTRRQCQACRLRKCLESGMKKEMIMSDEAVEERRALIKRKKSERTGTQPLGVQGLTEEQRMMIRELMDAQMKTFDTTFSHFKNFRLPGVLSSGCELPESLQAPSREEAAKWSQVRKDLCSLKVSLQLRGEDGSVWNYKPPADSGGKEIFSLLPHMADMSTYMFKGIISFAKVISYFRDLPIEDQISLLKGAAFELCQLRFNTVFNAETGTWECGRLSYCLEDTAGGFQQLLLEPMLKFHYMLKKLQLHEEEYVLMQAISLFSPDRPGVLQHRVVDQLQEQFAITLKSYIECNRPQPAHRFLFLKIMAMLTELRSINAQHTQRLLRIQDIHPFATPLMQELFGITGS
Chain of X-box-binding protein 1 (Homo sapiens) (P17861 whole entry, looked up): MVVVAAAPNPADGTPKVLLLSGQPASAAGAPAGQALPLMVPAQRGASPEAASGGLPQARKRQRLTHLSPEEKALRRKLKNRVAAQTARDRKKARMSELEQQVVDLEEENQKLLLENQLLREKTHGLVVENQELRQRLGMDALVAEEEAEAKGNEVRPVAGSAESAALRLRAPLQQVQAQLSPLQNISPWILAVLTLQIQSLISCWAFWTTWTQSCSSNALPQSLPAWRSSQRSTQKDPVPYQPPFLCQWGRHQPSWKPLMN
Chain of Heat shock factor protein 1 (Homo sapiens) (Q00613 whole entry, looked up): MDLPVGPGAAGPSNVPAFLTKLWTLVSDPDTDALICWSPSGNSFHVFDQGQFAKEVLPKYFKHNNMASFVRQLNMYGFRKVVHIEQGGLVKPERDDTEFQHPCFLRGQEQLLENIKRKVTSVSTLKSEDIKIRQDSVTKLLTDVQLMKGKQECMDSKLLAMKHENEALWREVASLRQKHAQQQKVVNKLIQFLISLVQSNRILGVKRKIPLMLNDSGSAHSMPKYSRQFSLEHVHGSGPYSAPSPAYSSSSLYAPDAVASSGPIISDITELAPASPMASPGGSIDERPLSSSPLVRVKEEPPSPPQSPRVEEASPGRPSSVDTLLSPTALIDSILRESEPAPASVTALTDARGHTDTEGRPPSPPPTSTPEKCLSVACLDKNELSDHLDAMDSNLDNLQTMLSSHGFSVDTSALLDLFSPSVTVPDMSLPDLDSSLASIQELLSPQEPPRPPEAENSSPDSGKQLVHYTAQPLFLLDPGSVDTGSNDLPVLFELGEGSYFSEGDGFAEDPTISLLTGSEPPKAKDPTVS
Chain of Cellular tumor antigen p53 (Homo sapiens) (P04637 whole entry, looked up, the tested form may be a part): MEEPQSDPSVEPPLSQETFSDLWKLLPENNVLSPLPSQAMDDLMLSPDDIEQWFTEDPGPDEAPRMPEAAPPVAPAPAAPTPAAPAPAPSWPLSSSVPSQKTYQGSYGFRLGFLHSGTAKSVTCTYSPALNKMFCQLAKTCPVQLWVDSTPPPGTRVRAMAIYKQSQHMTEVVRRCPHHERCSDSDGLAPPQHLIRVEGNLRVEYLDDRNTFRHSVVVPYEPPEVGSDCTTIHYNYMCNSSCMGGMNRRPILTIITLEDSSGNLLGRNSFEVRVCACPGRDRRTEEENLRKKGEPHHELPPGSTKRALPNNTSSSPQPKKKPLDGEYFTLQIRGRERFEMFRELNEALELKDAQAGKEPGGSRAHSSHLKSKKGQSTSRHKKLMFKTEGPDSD

One may read the AC50 as the midpoint of the concentration-response curve, whichever way the signal moves. On to `Cc1cccnc1`, for which the molecule was called inactive in test [1], in [3], in test [4], in test [5], in [7] and in test [8]. Also, the outcome in [9], in [10], in [11], in [12], in [14] and in test [15] was inactive. The result in test [16], in [17] and in test [18] was inactive. The half-maximal activity concentration (AC50) in test [2] is 165 µM (active); in [6], 100 µM (active); in test [13] it was 164 µM (active).
Take `O=C1CCCCCCCCCCCCCC1`: the AC50 in test [1] was 49.4 µM (active); in [6], 62.1 µM (active); in test [15] it was 23.6 µM (active); in test [16] it was 32.6 µM (active); in [18], 26.6 µM (active). Also, the molecule was classed as inactive in test [2], in test [3], in test [4], in [5], in test [7] and in test [8]. Further, the call in test [9], in [11], in test [12], in test [13], in test [14] and in test [17] was inactive. The outcome in [19] and in test [20] was inactive.
Turning to `C1=CCC=C1`, the outcome in test [1], in [2], in [3], in test [4], in [5] and in [8] was inactive. Also, the outcome in test [9], in test [11], in test [12], in [13], in test [14] and in test [15] was inactive. Also, the molecule was classed as inactive in test [16], in [17] and in test [20].
Regarding `Cc1cc(C)c(S(=O)(=O)O)cc1N=Nc1cc(S(=O)(=O)O)c2ccccc2c1O`, the outcome in test [1], in [3], in [4], in test [5], in [6] and in test [7] was inactive. Moreover, the call in [8], in test [9], in test [10], in test [11], in [12] and in [13] was inactive. Further, the result in test [14], in [15], in test [17], in test [19], in [18] and in [20] was inactive. Also, the AC50 in test [16] was 72.2 µM (active).
